# PubChem BioAssay (NCATS)
# Where “and” joins values, the source holds several entries; their conditions need not be identical. Equal values may be shown once. Values without a mark were called inactive. Records with an inconclusive call do not appear. Calls of active or inactive are those of the source. Unless noted, the call rests on the fitted dose curve; in most records, active means well fitted curve in either direction with a large enough effect (not every such curve was filed as active); inconclusive means small, poorly fitted or top-dose-only effect, or another doubt; inactive means flat fitted curve, though single readings scatter. Residues, ends and D or L forms follow the SMILES beside them. *: point of attachment. Cbz = O=C(OCc1ccccc1)*
# Legend:
# [1] = AP1 Signaling Pathway (AID 357); conditions: ME-180 AP-1-bla reporter, EGF-induced, beta-lactamase ratio, 5 h; at 38 µM (top of the series) unless noted;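 further: ME-180 reporter cells stimulated with EGF at its EC50 level; on the % scale 0 is the no-effect control and ±100 the full control effect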
# In short: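 Cells are seeded overnight, exposed to compound titrations and an EC50 level of EGF for 5 hours at 37 °C, then loaded with CCF4 dye for 2.5 hours. Beta-lactamase activity under the AP-1 element is read as a blue/green ratio.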
# [2] = NFAT Signaling Pathway (AID 444); conditions: Jurkat NFAT-bla M1, carbachol, beta-lactamase ratio, 5 h; at 38 µM (top of the series) unless noted;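 further: carbachol stimulus at about its EC50 of 1 µM final; on the % scale 0 is the no-effect control and ±100 the full control effect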
# In short: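 Jurkat cells carrying an NFAT-driven β-lactamase reporter and co-transfected muscarinic M1 receptor were treated with compound plus carbachol (1 uM final, an EC50 level) for 5 h at 37 °C. CCF4 loading followed for 1 h at RT; 460/530 nm ratio gave %activity.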
# [3] = Stat Signaling Pathway (AID 446); conditions: ME-180 (cervical carcinoma) SIE beta-lactamase reporter, IL-6 stimulated, 5 h; at 38 µM (top of the series) unless noted;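 further: ME-180 cervical cancer cells given 40 pM IL-6 alongside compound; SIE-controlled beta-lactamase reporter measured as 460/530 nm FRET emission ratio; on the % scale 0 is the no-effect control and ±100 the full control effect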
# In short: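 Compound effects on IL-6-induced STAT reporter activity were measured in ME-180 cells. After overnight culture, cells were co-treated with 40 pM IL-6 for 5 hrs before beta-lactamase substrate loading at room temperature.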
# [4] = target: Glucocorticoid receptor (Homo sapiens) (UniProt P04150); experiment: GR-GFP Redistribution (AID 450;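 active means compounds whose dose series gives a full or clear partial fitted curve of increased nuclear translocation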; further: potency means the concentration at half of the fitted maximal effect); conditions: U2OS GR-GFP nuclear translocation, laser cytometry, 2 h
# [5] = target: Glucocorticoid receptor (Homo sapiens) (UniProt P04150); experiment: GR-EFC Redistribution (AID 451; calls by dose curve; further: potency means the concentration at half of the fitted maximal effect); conditions: CHO-K1 GR-EFC translocation, beta-gal luminescence, 2 h
# In short: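 CHO-K1 cells stably expressing nuclear-localized β-gal enzyme acceptor and GR fused C-terminally to the enzyme donor fragment; ligand-driven nuclear translocation restores β-gal by complementation. Compounds titrated up to 46 uM final, 2 h at 37 °C; luminescence read.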
# [6] = target: Mitogen-activated protein kinase 10 (Mus musculus) (UniProt Q61831); experiment: JNK3 AlphaScreen Assay (AID 530);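 further: kinase came from lysate of stimulated human HepG2 cells; signal reports phosphorylation of biotinylated GST-cJun 1-79 at Ser73 with 10 µM ATP; on the % scale 0 is the no-effect control and ±100 the full control effect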
# In short: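 Biotinylated GST-cJun(1-79) served as substrate for JNK3 in HepG2 lysates stimulated with IL-1beta and TNF-alpha. ATP was 10 uM final, pH 7.6. Ser73 phosphorylation was quantified by AlphaScreen (680 nm excitation).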
# [7] = target: Cytochrome P450 1A2 (Homo sapiens) (UniProt P05177); experiment: p450-cyp1a2 (AID 410; calls by dose curve; further: potency means the concentration at half of the fitted maximal effect;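 on activity change, negative = inhibition: -100% = full effect of reference inhibitor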)
# In short: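 20nM CYP1A2, 100uM Luciferin-ME (=Km), 100mM KPO4; cpd 10 min RT; +NADPH regen, 60 min RT; stop/detect 20 min; luminescence. Normalized to furafylline 57 uM = full inhibition.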
# [8] = Cell Viability - BJ (AID 421; calls by dose curve;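 further: potency means the concentration at half of the fitted maximal effect; cells exposed to compound for 40 hours at 37 °C before readout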); conditions: BJ fibroblast viability, qHTS
# In short: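 Luminescent ATP signal (CellTiter-Glo, 20 min at room temperature) served as the read-out of viable BJ cells after 40 hours of compound treatment. Responses were scaled between DMSO and 100 uM tamoxifen, and AC50 values were obtained by Hill modeling.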
# [9] = Cell Viability - Jurkat (AID 426;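 active means dose-dependent loss of cell ATP signal giving a full or clear fitted curve, ranked by lower potency value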;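 further: potency means the concentration at half of the fitted maximal effect; cells exposed to compound for 40 hours at 37 °C before ATP read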); conditions: qHTS
# In short: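 Luminescent ATP read-out (CellTiter-Glo, 20 min at room temperature) after 40 hr compound exposure at 37 °C of Jurkat E6-1 cells, 5000/well. Decreased ATP taken as cytotoxicity; AC50 from standard Hill equation.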
# [10] = Cell Viability - Hek293 (AID 427;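 active means compounds whose dose-response curve shows a full or clear partial loss of cell viability, called from curve shape rather than a numeric limit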;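 further: potency means the concentration at half of the fitted maximal effect; cells exposed to compound for 40 hours at 37 °C before reading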); conditions: qHTS
# In short: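 Luminescent ATP read-out (CellTiter-Glo, 20 min RT) after 40 hr compound exposure at 37 °C in complete medium. Signal normalized to DMSO (basal) and 100 uM tamoxifen (100% inhibition); concentration-response fitted with the standard Hill equation to give AC50.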
# [11] = Cell Viability - HepG2 (AID 433; calls by dose curve;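 further: potency means the concentration at half of the fitted maximal effect; potency for ATP loss meaning cytotoxicity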); conditions: qHTS
# In short: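 Cytotoxicity is scored as loss of intracellular ATP in HepG2 cells exposed to compounds for 40 h. Concentration-response curves, normalized to DMSO and 100 uM tamoxifen, give AC50 values.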
# [12] = Cell Viability - MRC5 (AID 434; calls by dose curve;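 further: potency means the concentration at half of the fitted maximal effect; cells exposed to compound for 40 hours at 37 °C; potency reflects cytotoxicity seen as loss of intracellular ATP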); conditions: MRC5 lung fibroblast viability, qHTS
# In short: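 Decrease in intracellular ATP, quantified by luciferase light output, reflects compound toxicity toward MRC5 cells exposed for 40 hr in complete culture medium. Concentration-response curves, scaled between DMSO and 100 uM tamoxifen, gave AC50 values.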
# [13] = Cell Viability - SK-N-SH (AID 435; calls by dose curve; further: potency means the concentration at half of the fitted maximal effect); conditions: SK-N-SH neuroblastoma cell viability qHTS
# In short: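 Cells seeded at 1500 per well and incubated 5 hr at 37 °C. Compound added, then 40 hr at 37 °C. CellTiter-Glo added, 20 min at room temperature, luminescence read.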
# [14] = Cell Viability - N2a (AID 540; active means well fitted curve in the direction sought with a large enough effect; an effect the other way counts as inactive or inconclusive;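 further: plate controls were DMSO alone for no effect and tamoxifen control for full effect; nearly all actives have a fitted effect of over 45% in size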)
# In short: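 N2a mouse neuroblastoma, 1500 cells/well, 5 hr settle; compound 40 hr, 37 °C; CellTiter-Glo 20 min RT; luminescence; Hill-fit AC50.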
# [15] = Cell Viability - NIH 3T3 (AID 541; active means well fitted curve in the direction sought with a large enough effect; an effect the other way counts as inactive or inconclusive;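 further: plate controls were DMSO alone for no effect and tamoxifen positive control for full effect; nearly all actives have a fitted effect of over 25% in size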)
# In short: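 qHTS format; 40 hr compound exposure, 37 °C; CellTiter-Glo luminescence (cellular ATP) read-out after 20 min at RT. Decrease in ATP = cytotoxicity; AC50 from standard Hill fit.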
# [16] = Cell Viability - HUV-EC-C (AID 542; active means well fitted curve in the direction sought with a large enough effect; an effect the other way counts as inactive or inconclusive; further: on the % scale 0 is the no-effect control and ±100 the full control effect; nearly all actives have a fitted effect of over 35% in size)
# In short: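 Luminescent ATP read-out (CellTiter-Glo, 20 min room temperature) after 40 hr compound treatment of HUV-EC-C cells at 37 °C. Concentration-response data fitted with the standard Hill equation to give AC50; tamoxifen and doxorubicin served as positive controls.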
# [17] = Cell Viability - H-4-II-E (AID 543; active means well fitted curve in the direction sought with a large enough effect; an effect the other way counts as inactive or inconclusive; further: on the % scale 0 is the no-effect control and ±100 the full control effect; nearly all actives have a fitted effect of over 35% in size)
# In short: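 qHTS, rat hepatoma H-4-II-E, 1500 cells/well; 40 hr compound exposure, 37 °C; CellTiter-Glo ATP luminescence after 20 min RT; AC50 by standard Hill fit.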
# [18] = Cell Viability - SH-SY5Y (AID 544; active means well fitted curve in the direction sought with a large enough effect; an effect the other way counts as inactive or inconclusive;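 further: 0% = DMSO alone and -100% = 100 µM tamoxifen; nearly all actives have a fitted effect of over 55% in size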)
# In short: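 SH-SY5Y, 1500 cells/well, 5 hr pre-incubation 37 °C; cpd 40 hr 37 °C; CellTiter-Glo 20 min RT; luminescence (ATP) read. qHTS concentration-response, Hill fit → AC50. Tamoxifen, doxorubicin as positive controls.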
# [19] = Cell Viability - Renal Proximal Tubule (AID 545; active means well fitted curve in the direction sought with a large enough effect; an effect the other way counts as inactive or inconclusive;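 further: 0% = DMSO only and -100% = 100 µM tamoxifen; nearly all actives have a fitted effect of over 40% in size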)
# In short: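 Cytotoxicity is scored as a concentration-dependent drop in cellular ATP in primary rat renal proximal tubule cells exposed for 40 hr. AC50 derives from Hill modelling.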
# Sequence of Glucocorticoid receptor (Homo sapiens) (P04150 whole entry, looked up, the tested form may be a part): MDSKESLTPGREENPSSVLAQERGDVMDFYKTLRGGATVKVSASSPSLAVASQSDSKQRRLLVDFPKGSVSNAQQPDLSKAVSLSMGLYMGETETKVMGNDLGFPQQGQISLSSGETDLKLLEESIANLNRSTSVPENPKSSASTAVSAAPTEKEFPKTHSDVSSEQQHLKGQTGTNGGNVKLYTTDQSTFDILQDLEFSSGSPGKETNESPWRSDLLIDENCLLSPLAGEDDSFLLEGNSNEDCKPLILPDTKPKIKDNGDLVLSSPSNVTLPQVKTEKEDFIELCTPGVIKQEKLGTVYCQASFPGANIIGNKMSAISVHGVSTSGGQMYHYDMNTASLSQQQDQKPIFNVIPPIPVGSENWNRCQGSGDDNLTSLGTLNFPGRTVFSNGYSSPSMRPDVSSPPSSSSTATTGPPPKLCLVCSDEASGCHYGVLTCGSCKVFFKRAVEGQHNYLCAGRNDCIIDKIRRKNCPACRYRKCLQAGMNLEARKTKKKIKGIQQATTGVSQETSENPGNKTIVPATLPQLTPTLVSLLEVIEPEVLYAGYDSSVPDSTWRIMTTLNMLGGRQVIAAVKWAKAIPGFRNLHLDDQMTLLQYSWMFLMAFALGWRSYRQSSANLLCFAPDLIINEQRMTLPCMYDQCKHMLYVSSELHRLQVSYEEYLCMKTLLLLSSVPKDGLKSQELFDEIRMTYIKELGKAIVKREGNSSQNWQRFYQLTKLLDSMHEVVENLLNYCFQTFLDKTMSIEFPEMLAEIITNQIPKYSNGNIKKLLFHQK
# Sequence of Cytochrome P450 1A2 (Homo sapiens) (P05177 whole entry, looked up): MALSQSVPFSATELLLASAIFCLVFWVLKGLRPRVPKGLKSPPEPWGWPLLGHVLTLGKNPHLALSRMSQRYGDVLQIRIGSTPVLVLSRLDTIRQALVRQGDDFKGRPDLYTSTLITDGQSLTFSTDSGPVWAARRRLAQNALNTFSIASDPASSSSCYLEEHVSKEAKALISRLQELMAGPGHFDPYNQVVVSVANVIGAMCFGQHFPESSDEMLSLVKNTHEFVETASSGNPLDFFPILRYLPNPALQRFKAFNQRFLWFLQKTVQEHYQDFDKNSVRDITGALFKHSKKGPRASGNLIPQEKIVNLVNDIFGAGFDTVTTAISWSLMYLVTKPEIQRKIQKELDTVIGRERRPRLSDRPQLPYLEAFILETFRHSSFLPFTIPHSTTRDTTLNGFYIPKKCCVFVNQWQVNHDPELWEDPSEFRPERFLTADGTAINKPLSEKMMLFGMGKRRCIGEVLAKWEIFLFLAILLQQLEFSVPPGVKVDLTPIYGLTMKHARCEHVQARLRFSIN
compound,measurement,setting,value
COc1ccccc1N1CCN(CCCNc2c(C)c(=O)n(C)c(=O)n2C)CC1,"activity change, negative = inhibition",[1],8.51%
same,"activity change, negative = inhibition",[2],-22.9%
same,"activity, negative = inhibition",[3],0.762%
same,Potency,[4],> 46 µM
same,Potency,[5],> 46 µM
COc1ccccc1N1CCN(CCN(C(=O)c2ccc(F)cc2)c2ccccn2)CC1,"activity change, negative = inhibition",[1],1.26%
same,"activity change, negative = inhibition",[2],-0.748%
same,Potency,[4],> 46 µM
same,Potency,[5],> 46 µM
same,outcome,[6],inactive
CC(=O)C(C)=O,Potency,[7],inactive
same,Potency,[8],> 92 µM
same,Potency,[9],> 92 µM
same,Potency,[10],> 92 µM
same,Potency,[11],> 92 µM
same,Potency,[12],> 92 µM
same,Potency,[13],> 92 µM
same,"activity change, negative = inhibition",[2],3.23%
same,"activity, negative = inhibition",[3],31.9%
same,Potency,[4],> 46 µM
same,Potency,[5],> 46 µM
same,outcome,[6],inactive
same,outcome,[14],inactive
same,outcome,[15],inactive
same,outcome,[16],inactive
same,outcome,[17],inactive
same,outcome,[18],inactive
same,outcome,[19],inactive
CC(C)[C@H](NC(=O)OCc1ccccc1)C(=O)N[C@H](C=O)Cc1ccccc1 (Cbz-Val-Phe-aldehyde),"activity change, negative = inhibition",[1],-8.71%
same,Potency,[7],inactive
same,"activity change, negative = inhibition",[2],-9.23%
same,Potency,[4],> 46 µM
same,Potency,[5],> 46 µM
same,outcome,[6],inactive
N=C(N)c1ccc(OCCCCCOc2ccc(C(=N)N)cc2)cc1 (tested in a mixture with another compound),"activity change, negative = inhibition",[1],5.08%
same,"activity, negative = inhibition",[3],-3.59%
same,Potency,[4],> 46 µM
same,Potency,[5],> 46 µM
same,outcome,[6],inactive
CC1CNCCN1S(=O)(=O)c1cccc2cnccc12 (stereo not given),"activity change, negative = inhibition",[1],2.59% [at 17.2 µM]
same,"activity change, negative = inhibition",[2],4.83% [at 17.2 µM]
same,"activity, negative = inhibition",[3],-1.62% [at 17.2 µM]
same,Potency,[4],> 20.6 µM
COc1ccc(NC(=O)c2ccc(-c3ccc(-c4noc(C)n4)cc3C)cc2)cc1N1CCN(C)CC1,"activity change, negative = inhibition",[1],-2.61%
same,Potency,[7],inactive
same,"activity, negative = inhibition",[3],-18.9%
same,Potency,[4],> 46 µM
same,Potency,[5],> 46 µM
same,outcome,[6],inactive
NCCCCN=C(N)N,"activity change, negative = inhibition",[1],-8.22%
same,"activity change, negative = inhibition",[2],-4.07%
same,"activity, negative = inhibition",[3],-20.8%
same,Potency,[4],> 46 µM
same,Potency,[5],> 46 µM
O=C(O)C1=CCCN(CCON=C(c2ccccc2)c2ccccc2)C1,"activity change, negative = inhibition",[1],5.02%
same,"activity change, negative = inhibition",[2],-1.26%
same,"activity, negative = inhibition",[3],-1.1%
same,Potency,[4],> 46 µM
same,Potency,[5],> 46 µM
same,outcome,[6],inactive
CN(C)CCC(c1ccc(Br)cc1)c1ccccn1 (stereo not given),"activity change, negative = inhibition",[1],14% [at 17.2 µM]
same,"activity change, negative = inhibition",[2],-90.1% [at 17.2 µM] (active)
same,"activity, negative = inhibition",[3],1.22% [at 17.2 µM]
N=C(N)SCCc1cnc[nH]1,"activity change, negative = inhibition",[1],5.57%
same,Potency,[7],inactive
same,"activity change, negative = inhibition",[2],-4.42%
same,Potency,[4],> 46 µM
same,Potency,[5],> 46 µM
same,outcome,[6],inactive
Nc1ncnc2c1c(-c1ccc(Oc3ccccc3)cc1)cn2C1CCCC1,"activity change, negative = inhibition",[1],-103% (active)
same,Potency,[7],15.8 µM (active)
same,"activity, negative = inhibition",[3],-13.6%
same,Potency,[4],> 46 µM
same,Potency,[5],> 46 µM
same,outcome,[6],inactive
CCCCCCCCCCC/C=C\C(C)(C)/C=C\CCCC(=O)O,"activity change, negative = inhibition",[1],-13.8%
same,Potency,[7],39.8 µM (active)
same,Potency,[4],> 46 µM
same,Potency,[5],> 46 µM
same,outcome,[6],inactive
Nc1ccc(N2C(=O)c3ccccc3C2=O)c(Cl)c1,"activity change, negative = inhibition",[1],-5.66%
same,Potency,[7],inactive
same,"activity change, negative = inhibition",[2],7.18%
same,Potency,[4],> 46 µM
same,Potency,[5],> 46 µM
same,outcome,[6],inactive
NC1(C(=O)O)CCCCC1,"activity change, negative = inhibition",[1],-0.957%
same,"activity change, negative = inhibition",[2],3%
same,"activity, negative = inhibition",[3],9.73%
same,Potency,[4],> 46 µM
same,Potency,[5],> 46 µM
CC(C)NC[C@H](O)COc1cccc2ccccc12,Potency,[7],0.2 µM (active)
O=C(O)C1=CCCNC1,"activity change, negative = inhibition",[1],-0.308%
same,Potency,[7],inactive
same,"activity change, negative = inhibition",[2],3.92%
same,Potency,[4],> 46 µM
same,Potency,[5],> 46 µM
same,outcome,[6],inactive
CCCn1c(=O)c2[nH]c(-c3ccc(S(=O)(=O)O)cc3)nc2n(CCC)c1=O,"activity change, negative = inhibition",[1],7.54%
same,"activity change, negative = inhibition",[2],13.8%
same,"activity, negative = inhibition",[3],42.3%
same,Potency,[4],> 46 µM
same,Potency,[5],> 46 µM
same,outcome,[6],inactive
COc1cc(CNC(=O)CCCCCCC(C)C)ccc1O,"activity change, negative = inhibition",[1],-1.77%
same,"activity change, negative = inhibition",[2],7.5%
same,Potency,[4],> 46 µM
same,Potency,[5],> 46 µM
same,outcome,[6],inactive
CCn1c(=O)[nH]c2cc(Cl)c(Cl)cc21,Potency,[7],1.26 µM (active) and 251 nM (active)
same,"activity change, negative = inhibition",[2],-27.1%
same,"activity, negative = inhibition",[3],-18.6%
same,Potency,[4],> 46 µM
same,Potency,[5],> 46 µM
same,outcome,[6],inactive
